# Measured values reported in PubChem BioAssay (EPA / NIEHS).
# Records with an inconclusive call do not appear. Calls of active or inactive are those of the source. Rule for the calls, unless noted: active = hit-call score of the fitted dose curve at least 0.9, where 1 is the maximum; inactive = score below 0.9.
# Key:
# [1] = CCTE_Shafer_MEA_acute_spike_number: CCTE's Neural Acute Assay for Total Number of Spikes, Shafer Lab (AID 2284008)
# In short: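 Primary rat cortical neurons on 16-electrode MEA wells; on DIV 13 or 15, 40-min baseline then 40-min recording with compound (0.03-40 uM) at 37 C. Spikes detected at 8x rms noise; percent change versus baseline, DMSO as negative control.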
# [2] = CCTE_Shafer_MEA_acute_firing_rate_mean: CCTE's Neural Acute Assay for Mean Firing Rate, Shafer Lab (AID 2284009);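 note: analyzed for loss of signal so actives lower firing rate relative to DMSO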
# In short: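 Rat primary cortical neurons on 48-well MEA plates, dosed at 0.03-40 uM on DIV 13 or 15; 40 min spontaneous activity recorded at 37 C before and after compound. Spike rate per electrode averaged per well, expressed as percent change from baseline.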
# [3] = CCTE_Harrill_HTTr_Viability_MCF7: CCTE's 6-hour Cell Viability Assessment for the High-Throughput Transcriptomics (HTTr) Platform, in MCF-7 cells cultured in DMEM + 10% fetal bovine serum, Harrill Lab (AID 2284010)
# In short: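 Viability measured through PI dye exclusion by high-content imaging at 6 h post-dosing.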
# [4] = CCTE_Harrill_HTTr_Apoptosis_MCF7: CCTE's 6-hour Apoptosis Assessment for the High-Throughput Transcriptomics (HTTr) Platform, in MCF-7 cells cultured in DMEM + 10% fetal bovine serum, Harrill Lab (AID 2284011)
# In short: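 MCF-7 cells in DMEM + 10% fetal bovine serum were exposed to chemicals for 6 hours over an eight-point dilution series. Caspase-3/7 activation was imaged by high content imaging with CellEvent Caspase 3/7 Green; bidirectional fitting used DMSO as baseline.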
# [5] = CCTE_Shafer_MEA_acute_burst_duration_mean: CCTE's Neural Acute Assay for Mean Burst Duration, Shafer Lab (AID 2284014);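 note: hits are decreases in mean burst duration relative to DMSO controls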
# In short: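 Rat primary cortical neurons on 48-well MEA, treated at DIV 13 or 15 with 0.03-40 uM in at least 3 wells. Value is percent change in mean burst duration, comparing 40 min recordings at 37 C before and during exposure.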
# [6] = CCTE_Shafer_MEA_acute_interburst_interval_mean: CCTE's Neural Acute Assay for Mean Interburst Interval, Shafer Lab (AID 2284016);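 note: percent change of mean interburst interval versus each well's own pre-dose baseline; curves fitted for decrease in interburst interval relative to DMSO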
# In short: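 MEA recording of spontaneous network bursting in primary rat cortical cultures; mean interburst interval was compared before and after a 40-min compound exposure (0.03-40 uM) and expressed as percent change, relative to DMSO.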
# [7] = CCTE_Shafer_MEA_acute_burst_percentage_mean: CCTE's Neural Acute Assay for Percentage of Spikes in a Burst, Shafer Lab (AID 2284017);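 for AC50: curve fitted for loss of signal so potency reflects decreased burst percentage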
# In short: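 Compounds were tested at 0.03-40 uM on primary rat cortical neuron networks grown over microelectrodes, with at least three wells per compound. Spontaneous firing was recorded for 40 min before and 40 min after dosing, and the change in burst percentage was computed per well.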
# [8] = CCTE_Shafer_MEA_acute_burst_percentage_std: CCTE's Neural Acute Assay for Standard Deviation of Burst Percentage, Shafer Lab (AID 2284018);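 note: fitted in the negative direction so actives lower burst percentage SD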
# In short: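 Rat primary cortical neurons on 48-well MEAs, DIV 13 or 15, 37 C. 40-min baseline then 40-min recording with compound (0.03-40 uM); well-level SD of per-electrode burst spike percentage, expressed as percent change from baseline.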
# [9] = CCTE_Shafer_MEA_acute_per_network_burst_spike_number_mean: CCTE's Neural Acute Assay for Average Number of Spikes in a Network Burst, Shafer Lab (AID 2284019)
# In short: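 Rat primary cortical neurons on 48-well MEA at DIV 13 or 15, 37 C; compounds 0.03-40 uM, at least three wells each. 40-min baseline then 40-min exposure recording; percent change in mean spikes per network burst.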
# [10] = CCTE_Shafer_MEA_acute_per_network_burst_spike_number_std: CCTE's Neural Acute Assay for Standard Deviation of Number of Spikes in a Network Burst, Shafer Lab (AID 2284020);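 note: fitted for decrease in spike-number SD versus DMSO so actives lower it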
# In short: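 Rat primary cortical neurons on 48-well MEA (16 electrodes/well), treated DIV 13 or 15 at 0.03-40 uM, ≥3 wells per compound. 40 min recordings at 37 C before and after dosing; value is percent change in network-burst spike-number SD, negative direction vs DMSO.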
# [11] = CCTE_Shafer_MEA_acute_per_network_burst_electrodes_number_mean: CCTE's Neural Acute Assay for Mean Number of Electrodes in a Network Burst, Shafer Lab (AID 2284021);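 note: curves fitted for decreases only so hits reduce electrodes per burst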
# In short: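 Rat primary cortical neurons on 16-electrode MEA wells were recorded 40 min at baseline on DIV 13 or 15, then 40 min after compound (0.03-40 uM), at 37 C. Value is percent change per well, fitted in loss direction versus DMSO.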
# [12] = CCTE_Shafer_MEA_acute_network_burst_percentage: CCTE's Neural Acute Assay for Percentage of Network Bursts, Shafer Lab (AID 2284022);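 note: curves fitted for loss so actives lower network burst percentage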
# In short: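 Primary rat cortical neurons on 16-electrode MEA wells, treated on DIV 13 or 15 with compound (0.03-40 uM); 40-min baseline and 40-min post-exposure recordings at 37 C. Value is percent change in spikes within network bursts versus baseline, DMSO negative control.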
# [13] = CCTE_Shafer_MEA_acute_cross_correlation_HWHM: CCTE's Neural Acute Assay for Cross Correlation at Half Width at Half Maximum, Shafer Lab (AID 2284026);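 note: percent change per well from pre-dose baseline in spike cross-correlogram half width; hits are a decrease in cross-correlogram half width relative to DMSO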
# In short: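 Primary rat cortical neurons on 16-electrode MEA wells; 40-min baseline on DIV 13 or 15, then 40-min recording with compound (0.03-40 uM) at 37 C. HWHM of spike cross-correlogram expressed as percent change from baseline per well, DMSO reference.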
# [14] = CCTE_Shafer_MEA_acute_synchrony_index: CCTE's Neural Acute Assay for Synchrony, Shafer Lab (AID 2284027);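 note: network synchrony index of spontaneous spiking in primary rat cortical neurons on MEAs; fitted for loss of signal so actives lower synchrony relative to DMSO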
# In short: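 Spontaneous firing of mature rat cortical networks is captured extracellularly on microelectrode arrays at 37 C, with wells needing ≥10 active electrodes. Each compound (0.03-40 uM) is judged by the change in synchrony index from baseline over 40 min.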
# [15] = CCTE_Shafer_MEA_acute_burst_number: CCTE's Neural Acute Assay for Single-Electrode Bursts, Shafer Lab (AID 2284013)
# In short: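 Primary rat cortical neurons on 16-electrode MEA wells, treated on DIV 13 or 15 with compound at 0.03-40 uM. Single-electrode burst count from 40-min recordings at 37 C before and after exposure; percent change from baseline per well, DMSO negative control.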
# [16] = CCTE_Harrill_HTTr_CellCount_MCF7: CCTE's Cell Proliferation Assessment for the High-Throughput Transcriptomics (HTTr) Platform, Harrill Lab (AID 2284012; active = hit-call score of the fitted dose curve at least 0.9, where 1 is the maximum;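 note: count of Hoechst-stained nuclei per well by high-content imaging in MCF-7 cells; cells exposed to compound for six hours; intended direction is loss of nuclei count meaning fewer cells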)
# In short: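 Nuclei counting (Hoechst, high content imaging) in MCF-7 after a 6 h treatment at eight concentrations. Activity fitted bidirectionally, DMSO as negative control.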
# [17] = target: Estrogen receptor (Homo sapiens) (UniProt P03372); assay: CCTE_Deisenroth_AIME_96WELL_LUC_Active: CCTE's 96-well Estrogen Receptor Transactivation Assay with AIME metabolic competence (ERTA luciferase; metabolism positive), Deisenroth Lab (AID 2284023; active = hit-call score of the fitted dose curve at least 0.9, where 1 is the maximum)
# Chain of Estrogen receptor (Homo sapiens) (P03372 whole entry, looked up): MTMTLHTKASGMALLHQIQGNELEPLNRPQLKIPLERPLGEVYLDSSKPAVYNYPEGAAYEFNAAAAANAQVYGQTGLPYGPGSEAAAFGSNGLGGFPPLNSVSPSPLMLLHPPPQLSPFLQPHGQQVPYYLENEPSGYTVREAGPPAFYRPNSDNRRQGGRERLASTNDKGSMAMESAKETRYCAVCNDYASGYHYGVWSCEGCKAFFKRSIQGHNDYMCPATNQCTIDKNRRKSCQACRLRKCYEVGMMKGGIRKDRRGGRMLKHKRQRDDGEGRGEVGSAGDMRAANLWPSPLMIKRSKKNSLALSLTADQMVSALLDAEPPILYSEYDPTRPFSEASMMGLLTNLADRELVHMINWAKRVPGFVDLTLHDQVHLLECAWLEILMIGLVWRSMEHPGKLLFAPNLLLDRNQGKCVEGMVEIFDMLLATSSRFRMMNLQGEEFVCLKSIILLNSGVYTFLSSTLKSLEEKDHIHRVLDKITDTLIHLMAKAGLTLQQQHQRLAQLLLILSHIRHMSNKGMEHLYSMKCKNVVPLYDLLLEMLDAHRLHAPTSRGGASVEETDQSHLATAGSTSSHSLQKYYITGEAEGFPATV
# In short: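 Chemicals pre-incubated 2 h with alginate-immobilized phenobarbital/beta-naphthoflavone-induced male Sprague Dawley rat liver S9, then medium transferred to VM7Luc4E2 cells for 24 h luciferase read-out. 10-point series 0.002 - 200 uM; fitted relative to 17beta-estradiol.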
# [18] = target: Estrogen receptor (Homo sapiens) (UniProt P03372); assay: CCTE_Deisenroth_AIME_96WELL_LUC_Inactive: CCTE's 96-well Estrogen Receptor Transactivation Assay without AIME metabolic competence (ERTA luciferase; metabolism negative), Deisenroth Lab (AID 2284025; active = hit-call score of the fitted dose curve at least 0.9, where 1 is the maximum)
# In short: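 VM7Luc4E2 breast cells, luciferase read 24 h after dosing with medium pre-incubated 2 h on alginate-water lids (metabolism negative). 10-point series 0.002–200 uM, single technical replicate, n≥4; fit relative to 17beta-estradiol.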
# [19] = CCTE_Deisenroth_AIME_96WELL_CTox_Active: Cytotoxicity Assessment (CTOX) in CCTE's 96-well Estrogen Receptor Transactivation Assay with AIME metabolic competence (metabolism positive), Deisenroth Lab (AID 2284028; active = hit-call score of the fitted dose curve at least 0.9, where 1 is the maximum)
# In short: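 Chemicals (0.002–200 uM) were first incubated 2 h with alginate-immobilized phenobarbital/beta-naphthoflavone-induced male rat liver S9; conditioned medium then went onto VM7Luc4E2 cells for 24 h, with viability read by protease-substrate fluorescence, fitted bidirectionally.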
# [20] = CCTE_Deisenroth_AIME_96WELL_CTox_Inactive: Cytotoxicity Assessment (CTOX) in CCTE's 96-well Estrogen Receptor Transactivation Assay without AIME metabolic competence (metabolism negative), Deisenroth Lab (AID 2284029; active = hit-call score of the fitted dose curve at least 0.9, where 1 is the maximum)
# In short: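 Chemicals (10-point series, 0.002-200 uM) were incubated 2 h with alginate-water microspheres lacking S9. The conditioned medium was then transferred onto VM7Luc4E2 cells for 24 h. Viability was measured by protease-substrate cleavage to a fluorescent probe, with loss of signal fitted bidirectionally; n≥4 experimental replicates.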
structure (smiles),measurement,setting,value
CNC(=O)Oc1cccc2ccccc12,outcome,[1],inactive
same,outcome,[2],inactive
same,outcome,[3],inactive
same,outcome,[4],inactive
same,outcome,[5],inactive
same,outcome,[6],inactive
same,outcome,[7],inactive
same,outcome,[8],inactive
same,outcome,[9],inactive
same,outcome,[10],inactive
same,outcome,[11],inactive
same,outcome,[12],inactive
same,outcome,[13],inactive
same,outcome,[14],inactive
CC1(C)CCC(=Cc2ccc(Cl)cc2)C1(O)Cn1cncn1 (configuration not stated),outcome,[1],inactive
same,outcome,[2],inactive
same,outcome,[3],inactive
same,outcome,[4],inactive
same,outcome,[15],inactive
same,outcome,[5],inactive
same,outcome,[6],inactive
same,outcome,[7],inactive
same,outcome,[8],inactive
same,outcome,[9],inactive
same,outcome,[10],inactive
same,outcome,[11],inactive
same,outcome,[12],inactive
same,outcome,[13],inactive
same,outcome,[14],inactive
CC1(C)C(C=C(Cl)Cl)C1C(=O)OC(C#N)c1cccc(Oc2ccccc2)c1 (configuration not stated),outcome,[1],inactive
same,outcome,[2],inactive
same,outcome,[3],inactive
same,outcome,[4],inactive
same,outcome,[16],inactive
same,outcome,[15],inactive
same,outcome,[5],inactive
same,AC50,[6],4160 nM (active)
same,AC50,[7],1570 nM (active)
same,outcome,[8],inactive
same,outcome,[9],inactive
same,outcome,[10],inactive
same,AC50,[11],622 nM (active)
same,AC50,[12],1940 nM (active)
same,outcome,[17],inactive
same,AC50,[18],57000 nM (active)
same,outcome,[13],inactive
same,AC50,[14],3970 nM (active)
same,outcome,[19],inactive
same,outcome,[20],inactive
COCC(=O)N(c1c(C)cccc1C)C(C)C(=O)OC (configuration not stated),outcome,[1],inactive
same,outcome,[2],inactive
same,outcome,[3],inactive
same,outcome,[4],inactive
same,outcome,[15],inactive
same,outcome,[5],inactive
same,outcome,[6],inactive
same,outcome,[7],inactive
same,outcome,[8],inactive
same,outcome,[9],inactive
same,outcome,[10],inactive
same,outcome,[11],inactive
same,outcome,[12],inactive
same,outcome,[13],inactive
same,outcome,[14],inactive
O=c1n(Cl)c(=O)n(Cl)c(=O)n1Cl,outcome,[3],inactive
same,outcome,[4],inactive
C=CCOC(=O)C(C)(C)OC(=O)c1cc(-n2c(=O)cc(C(F)(F)F)n(C)c2=O)ccc1Cl,outcome,[3],inactive
same,outcome,[4],inactive
same,outcome,[16],inactive
CCNC(=O)NC(=O)C(C#N)=NOC,outcome,[3],inactive
same,outcome,[4],inactive
same,outcome,[16],inactive
O=C(O)c1c(Cl)ccc2cc(Cl)cnc12,outcome,[3],inactive
same,outcome,[4],inactive
Nc1c(Cl)c(Cl)nc(C(=O)O)c1Cl,outcome,[3],inactive
same,outcome,[4],inactive
same,outcome,[16],inactive
